Measurements: PubChem BioAssay (NCI)
This is part of a sample that, as a whole, favours compounds with a hit. Of some 83,000 tested, about 20% had one in any assay.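 The test compound was applied at a single concentration to cells in 96-well plates for 48 hours, and percent growth was recorded.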 Active and inactive are the calls of the source. Rule for the calls: active = growth percent below 10; inactive = the rest.

Assays:
Experiment in all cases: NCI-60 one-dose screen, 48 h (100 = growth as untreated, 0 = no growth, -100 = all killed)
Settings in all cases: 10 µM unless noted
NCI-H23 lung = tested on: NCI-H23 lung
NCI-H226 lung = tested on: NCI-H226 lung
NCI-H322M lung = tested on: NCI-H322M lung
HOP-62 NSCLC = tested on: HOP-62 NSCLC
NCI-H460 lung = tested on: NCI-H460 lung
HOP-92 NSCLC = tested on: HOP-92 NSCLC
NCI-H522 lung = tested on: NCI-H522 lung
A549/ATCC NSCLC = tested on: A549/ATCC NSCLC
786-0 renal = tested on: 786-0 renal
COLO 205 colon = tested on: COLO 205 colon

Measured: growth

COc1ccc2c(c1)OC1=C(C(=O)OC1)C2c1cc(OC)c(OC)c(OC)c1 (stereo not given)
active: NCI-H460 lung 5.28% | NCI-H522 lung -32.5% | COLO 205 colon 1.87%
inactive: NCI-H23 lung 31.8% | NCI-H226 lung 26.8% | NCI-H322M lung 52.6% | HOP-62 NSCLC 33.2% | HOP-92 NSCLC 74.8% | A549/ATCC NSCLC 20.7% | 786-0 renal 36.8%

C#CC(=O)Nc1cccc2c1cc(C)n2-c1nc2c(c(NCc3ccccc3)n1)CCCC2
active: NCI-H23 lung -43.1% | NCI-H226 lung -40.2% | NCI-H322M lung -82.4% | HOP-62 NSCLC -46.8% | NCI-H460 lung -48.3% | HOP-92 NSCLC -53.8% | NCI-H522 lung -82.2% | A549/ATCC NSCLC -46.5% | 786-0 renal -53.1% | COLO 205 colon -69.1%

Cc1cc(Nc2cccc(C(F)(F)F)c2)n2c(nc3ccccc32)c1C#N
inactive: NCI-H23 lung 25.1% | NCI-H226 lung 40.1% | NCI-H322M lung 36.9% | HOP-62 NSCLC 53.6% | NCI-H460 lung 17% | NCI-H522 lung 20.7% | A549/ATCC NSCLC 43.7% | 786-0 renal 58.9% | COLO 205 colon 36.9%
active: HOP-92 NSCLC -2.32%

COc1ccc(-c2nc(SCCC(C)C)nc(N/N=C(/C)c3ccc(C)cc3)c2C#N)cc1
inactive: NCI-H23 lung 84.5% | NCI-H226 lung 91.7% | NCI-H322M lung 87.4% | HOP-62 NSCLC 93.9% | NCI-H460 lung 99.7% | HOP-92 NSCLC 62.2% | NCI-H522 lung 87.2% | A549/ATCC NSCLC 99.3% | 786-0 renal 102% | COLO 205 colon 109%

CCCNC(=O)Oc1ccc(/C(=C(\C)c2ccccc2)c2ccc(OCCN3CCCCC3)cc2)cc1
inactive: NCI-H23 lung 79.4% | NCI-H226 lung 89.5% | NCI-H322M lung 83.3% | HOP-62 NSCLC 81.9% | NCI-H460 lung 66.7% | HOP-92 NSCLC 80.7% | NCI-H522 lung 103% | A549/ATCC NSCLC 62.2% | 786-0 renal 35.8% | COLO 205 colon 38%

O=C(Nc1nc(-c2ccc(Br)cc2)cs1)c1cc(-c2ccc(Br)cc2)nc2ccc(Cl)cc12
inactive: NCI-H23 lung 69.7% | NCI-H226 lung 76.3% | NCI-H322M lung 89.9% | HOP-62 NSCLC 80.1% | NCI-H460 lung 88.3% | HOP-92 NSCLC 71.7% | NCI-H522 lung 76.9% | A549/ATCC NSCLC 84.8% | 786-0 renal 94.3% | COLO 205 colon 84.5%

CC(=O)OCC(=O)C1(O)C(C)CC2C3C=C(C)C4=Cc5c(cnn5-c5ccccc5)CC4(C)C3C(O)CC21C (stereo not given)
inactive: NCI-H226 lung 43.2% | NCI-H322M lung 57.9% | A549/ATCC NSCLC 24.5%
active: NCI-H23 lung 8.49% | HOP-62 NSCLC 7.4% | NCI-H460 lung 6.3% | HOP-92 NSCLC -0.484% | NCI-H522 lung 4.55% | 786-0 renal -39.2% | COLO 205 colon -70.1%

COc1cccc(C(Cc2ccccc2)Nc2ccccc2)c1OC (stereo not given)
inactive: NCI-H23 lung 92.1% | NCI-H226 lung 91.3% | NCI-H322M lung 101% | HOP-62 NSCLC 92.6% | NCI-H460 lung 101% | HOP-92 NSCLC 77.5% | NCI-H522 lung 65.6% | A549/ATCC NSCLC 81.4% | 786-0 renal 95.5% | COLO 205 colon 105%

O=C(CN1CCOCC1)Nc1ccc2ncnc(Nc3ccc(OCc4cccc(F)c4)c(Cl)c3)c2c1
inactive: NCI-H23 lung 89.6% | NCI-H226 lung 85.1% | NCI-H322M lung 20.9% | HOP-62 NSCLC 84.5% | NCI-H460 lung 67.5% | HOP-92 NSCLC 60% | NCI-H522 lung 25.2% | A549/ATCC NSCLC 49.9% | 786-0 renal 66.2% | COLO 205 colon 66.7%

COc1cccc(CCC(=O)c2cc3c(N)c(C(=O)Nc4cccc(Cl)c4C)sc3nc2C)c1
active: NCI-H460 lung 7.76% | COLO 205 colon 7.16%
inactive: NCI-H23 lung 37.4% | NCI-H226 lung 45.7% | NCI-H322M lung 43.6% | HOP-62 NSCLC 36.4% | HOP-92 NSCLC 48% | NCI-H522 lung 12.1% | A549/ATCC NSCLC 27.3% | 786-0 renal 25.9%

CCCCN(CCCC)CCc1c(C)cc(C)c(CCN(CCCC)CCCC)c1O
active: NCI-H23 lung 4.18% | NCI-H460 lung 7.59% | HOP-92 NSCLC -11.3% | NCI-H522 lung -6.82%
inactive: NCI-H226 lung 26.8% | NCI-H322M lung 35.5% | HOP-62 NSCLC 62.4% | A549/ATCC NSCLC 41.5% | 786-0 renal 41.1% | COLO 205 colon 20%

COc1cc(C(=O)c2cnc(-c3ccc4cc[nH]c4c3)[nH]2)cc(OC)c1OC
active: NCI-H460 lung -9.07% | HOP-92 NSCLC -2.58% | NCI-H522 lung -17.4% | A549/ATCC NSCLC 8.91% | 786-0 renal -8.83% | COLO 205 colon -55.3%
inactive: NCI-H23 lung 22.9% | NCI-H226 lung 26.2% | NCI-H322M lung 36.3% | HOP-62 NSCLC 12.7%

COc1cc(NCC(O)CN(CC(C)C)CC(C)C)c2nc(C)ccc2c1 (stereo not given)
inactive: NCI-H23 lung 85.6% | NCI-H226 lung 88.5% | NCI-H322M lung 107% | HOP-62 NSCLC 67.7% | NCI-H460 lung 96.5% | HOP-92 NSCLC 98.6% | NCI-H522 lung 68.2% | A549/ATCC NSCLC 67.3% | 786-0 renal 90.7% | COLO 205 colon 66.3%

CN1C2CCC1CN(c1cnc(C(=O)Nc3cc(F)cc4cccnc34)cn1)C2
inactive: NCI-H23 lung 46.8% | NCI-H226 lung 88.9% | NCI-H322M lung 74.6% | HOP-62 NSCLC 88.6% | NCI-H460 lung 83.4% | HOP-92 NSCLC 81.2% | NCI-H522 lung 24.4% | A549/ATCC NSCLC 87.5% | 786-0 renal 51.8% | COLO 205 colon 10.4%

COc1cc(COC(=O)CCCCC[P+](c2ccccc2)(c2ccccc2)c2ccccc2)c(OC)c2c1OCO2
inactive: NCI-H23 lung 51.9% | NCI-H226 lung 67.6% | NCI-H322M lung 84.1% | HOP-62 NSCLC 79.2% | NCI-H460 lung 64.5% | HOP-92 NSCLC 20.1% | NCI-H522 lung 50.2% | A549/ATCC NSCLC 81.2% | 786-0 renal 91.9% | COLO 205 colon 71.4%

COc1ccc(C(O)c2cc3c(N)c(C(=O)Nc4ccccc4)sc3nc2C)cc1 (stereo not given)
active: NCI-H460 lung 3.3% | NCI-H522 lung -55.9% | COLO 205 colon -58.9%
inactive: NCI-H23 lung 29.7% | NCI-H226 lung 51.1% | NCI-H322M lung 35.4% | HOP-62 NSCLC 18.8% | HOP-92 NSCLC 30.3% | A549/ATCC NSCLC 13.4% | 786-0 renal 29.3%

Nc1c(C(=O)Nc2cccc3ccncc23)sc2nc3c(cc12)C(=O)CCC3
active: NCI-H522 lung -15.7%
inactive: NCI-H23 lung 58.1% | NCI-H226 lung 73.8% | NCI-H322M lung 72.3% | HOP-62 NSCLC 62.8% | NCI-H460 lung 11.6% | HOP-92 NSCLC 69.6% | A549/ATCC NSCLC 38.6% | 786-0 renal 44.5% | COLO 205 colon 28.2%

N#C/C(=C\c1ccc(Br)cc1)n1nnc2cccc(F)c21
active: NCI-H460 lung -47% | HOP-92 NSCLC -23.7% | COLO 205 colon -12.5%
inactive: NCI-H23 lung 23.8% | NCI-H226 lung 41.9% | NCI-H322M lung 32.3% | HOP-62 NSCLC 40% | NCI-H522 lung 18.4% | A549/ATCC NSCLC 20.9% | 786-0 renal 11.2%

O=c1[nH]c2c(s1)CCCC2CN1CCCCC1 (stereo not given)
inactive: NCI-H23 lung 96.5% | NCI-H226 lung 95.1% | NCI-H322M lung 112% | HOP-62 NSCLC 83.7% | NCI-H460 lung 106% | HOP-92 NSCLC 104% | NCI-H522 lung 89.5% | A549/ATCC NSCLC 80.4% | 786-0 renal 96.2% | COLO 205 colon 98.4%

COc1cc(CCNc2nc3cc(N)cc(N)c3nc2-c2ccccc2)cc(OC)c1
inactive: NCI-H23 lung 19.3% | NCI-H226 lung 90.5% | NCI-H322M lung 23.8% | NCI-H460 lung 34.1% | A549/ATCC NSCLC 78.3%
active: HOP-62 NSCLC -35.1% | HOP-92 NSCLC -71.2% | NCI-H522 lung -65.1% | 786-0 renal -60% | COLO 205 colon -60.8%

Nc1nnc2cc(Cl)ccc2n1
inactive: NCI-H23 lung 110% | NCI-H226 lung 92% | NCI-H322M lung 94.5% | HOP-62 NSCLC 115% | NCI-H460 lung 115% | HOP-92 NSCLC 65.6% | NCI-H522 lung 94.7% | A549/ATCC NSCLC 108% | 786-0 renal 129% | COLO 205 colon 103%

CCNC(=O)c1[nH]cc(-c2ccc(OC)cc2)c1-c1cc(OC)c(OC)c(OC)c1
inactive: NCI-H23 lung 60.3% | NCI-H226 lung 83% | NCI-H322M lung 51.6% | HOP-62 NSCLC 45% | NCI-H460 lung 13.7% | NCI-H522 lung 17.6% | A549/ATCC NSCLC 51.1% | 786-0 renal 47.5% | COLO 205 colon 32.5%
active: HOP-92 NSCLC 8.85%

COc1ccc(CNCCN2C(=O)c3ccc4c5c(ccc(c35)C2=O)C(=O)N(CCNCc2ccc(OC)cc2)C4=O)cc1
active: NCI-H23 lung -52.5% | NCI-H226 lung -63.7% | NCI-H322M lung -74.2% | HOP-62 NSCLC -33.8% | NCI-H460 lung -78.8% | HOP-92 NSCLC -46.8% | NCI-H522 lung -80.9% | A549/ATCC NSCLC -84.1% | 786-0 renal -76.5% | COLO 205 colon -40.9%

CC(=O)NCCCS(=O)(=O)O
inactive: NCI-H23 lung 101% | NCI-H226 lung 119% | NCI-H322M lung 107% | HOP-62 NSCLC 105% | NCI-H460 lung 101% | HOP-92 NSCLC 82.2% | NCI-H522 lung 83.4% | A549/ATCC NSCLC 114% | 786-0 renal 99.6% | COLO 205 colon 105%

Cn1c(COC(=O)NCCN2CCOCC2)nc2c(N3CCOCC3)nc(-c3ccccc3)nc21
active: NCI-H23 lung -48.2% | NCI-H226 lung -65% | NCI-H460 lung 1.27% | HOP-92 NSCLC -62.8% | NCI-H522 lung -44.6% | 786-0 renal -83.9% | COLO 205 colon -45.7%
inactive: NCI-H322M lung 69% | HOP-62 NSCLC 23.2% | A549/ATCC NSCLC 30.7%
